In PubChem BioAssay (EPA / NIEHS) one finds outcome and AC50 data, which are given here for 4 compounds.

Each structure is given as a SMILES string. Calls of active or inactive are those of the source. The calls were made as follows: active = hit-call score of the fitted dose curve at least 0.9, where 1 is the maximum; inactive = score below 0.9.

As usually defined, the AC50 is the concentration at which the activity in the assay is half-maximal.

Details in all cases: mRNA level, 48 h; actives raise or lower the signal
Read-out in assay [1]: Interleukin 6 Receptor (IL6R), IL6R (gene 3570)
Put plainly: LTEA_HepaRG_IL6R: Life Technologies and Expression Analysis (LTEA) Assay for Interleukin 6 Receptor (IL6R) using HepaRG (AID 2283510). In a few lines: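 Differentiated HepaRG cells, plated 48 h, then exposed in duplicate for 48 h in serum-free induction medium to 8 half-log concentrations (top 100 uM, 0.5% DMSO). IL6R mRNA measured by TaqMan qRT-PCR, normalized to ACTB/GAPDH/POLR2A; bidirectional fit vs DMSO.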

Read-out in assay [2]: Potassium channel subfamily K member 1 (KCNK1), KCNK1 (gene 3775)
Put plainly: LTEA_HepaRG_KCNK1: Life Technologies and Expression Analysis (LTEA) Assay for Potassium channel subfamily K member 1 (KCNK1) using HepaRG (AID 2283511). In a few lines: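 Gain or loss of KCNK1 mRNA is the read-out, quantified by qRT-PCR against three housekeeping genes after 48 h chemical treatment of human HepaRG liver cells. Concentrations ran from 100 uM downward in half-log steps, vehicle 0.5% DMSO.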

Read-out in assay [3]: Keratin 19 (KRT19), KRT19 (gene 3880)
The assay is described as follows: LTEA_HepaRG_KRT19: Life Technologies and Expression Analysis (LTEA) Assay for Keratin 19 (KRT19) using HepaRG (AID 2283512). In a few lines:
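Gene-expression endpoint in the human liver line HepaRG after 48 h exposure to up to 100 uM test chemical with 0.5% DMSO vehicle; KRT19 mRNA by qRT-PCR, analyzed bidirectionally versus DMSO.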

Read-out in assay [4]: JUN Transcription Factor, JUN (gene 3725)
Put plainly: LTEA_HepaRG_JUN: Life Technologies and Expression Analysis (LTEA) Assay for JUN Transcription Factor using HepaRG (AID 2283513). Put shortly:
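HepaRG cells, 48 h post-plating, exposed 48 h in serum-free induction medium to 8-point half-log series (top 100 uM, 0.5% DMSO), duplicate; mRNA by qRT-PCR (TaqMan, Fluidigm), normalized to ACTB/GAPDH/POLR2A; bidirectional fit vs DMSO.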

Read-out in assay [5]: Lipase C (LIPC), LIPC (gene 3990)
Put plainly: LTEA_HepaRG_LIPC: Life Technologies and Expression Analysis (LTEA) Assay for Lipase C (LIPC) using HepaRG (AID 2283514). Put shortly: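 Read-out is LIPC transcript level by TaqMan qRT-PCR, normalized to three housekeeping genes, after 48 h chemical treatment of human HepaRG liver cells. Curves span eight concentrations topping at 100 uM; activity in either direction scored relative to 0.5% DMSO.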

Read-out in assay [6]: Lipoprotein lipase (LPL), LPL (gene 4023)
The assay is described as follows: LTEA_HepaRG_LPL: Life Technologies and Expression Analysis (LTEA) Assay for Lipoprotein lipase (LPL) using HepaRG (AID 2283515). Put shortly: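 Read-out is LPL transcript level by qRT-PCR, normalized to three housekeeping genes and fitted bidirectionally against the DMSO control. Human HepaRG cells received chemicals for 48 h at up to 100 uM.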

Read-out in assay [7]: MicroRNA 122 (MIR122), gene 406906
The assay is described as follows: LTEA_HepaRG_MIR122: Life Technologies and Expression Analysis (LTEA) Assay for MicroRNA 122 (MIR122) using HepaRG (AID 2283516). Also: the transcript read is the microRNA miR-122. Put shortly:
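Differentiated human HepaRG cells in serum-free induction medium exposed 48 h to 8 half-log concentrations from 100 uM in 0.5% DMSO, duplicate. MIR122 quantified by Fluidigm TaqMan qRT-PCR, normalised to ACTB, GAPDH, POLR2A; fold change fitted bidirectionally versus DMSO.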

Read-out in assay [8]: matrix metalloproteinase-10 (MMP10), MMP10 (gene 4319)
The assay is described as follows: LTEA_HepaRG_MMP10: Life Technologies and Expression Analysis (LTEA) Assay for matrix metalloproteinase-10 (MMP10) using HepaRG (AID 2283517). In a few lines: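 Gain or loss of MMP10 mRNA is fitted relative to the 0.5% DMSO vehicle. The human hepatic line HepaRG receives a 48-hour serum-free exposure, in duplicate, with a maximum concentration of 100 uM.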

Read-out in a further assay: MYC, MYC (gene 4609)
The assay is described as follows: LTEA_HepaRG_MYC: Life Technologies and Expression Analysis (LTEA) Assay for MYC using HepaRG (AID 2283518). In a few lines:
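Cells are thawed, plated and cultured 48 h, then treated for 48 h with test chemicals (eight half-log concentrations from 100 uM, 0.5% DMSO vehicle). RNA is isolated and MYC expression quantified by qRT-PCR against three housekeeping genes.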

Read-out in assay [9]: matrix metalloproteinase-3 (MMP3), MMP3 (gene 4314)
Put plainly: LTEA_HepaRG_MMP3: Life Technologies and Expression Analysis (LTEA) Assay for matrix metalloproteinase-3 (MMP3) using HepaRG (AID 2283519). Put shortly:
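HepaRG, human; 48 h dosing, 8 conc. (max 100 uM, half-log), duplicate, 0.5% DMSO. Readout: MMP3 transcript by Fluidigm TaqMan qRT-PCR, ACTB/GAPDH/POLR2A-normalised. Gain or loss fitted vs DMSO.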

Read-out in assay [10]: Paternally Expressed 10 (PEG10), PEG10 (gene 23089)
The assay is described as follows: LTEA_HepaRG_PEG10: Life Technologies and Expression Analysis (LTEA) Assay for Paternally Expressed 10 (PEG10) using HepaRG (AID 2283520). In a few lines:
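Differentiated HepaRG cells exposed 48 h in serum-free induction medium to eight half-log concentrations topping at 100 uM, 0.5% DMSO, in duplicate. PEG10 mRNA quantified by TaqMan qRT-PCR, normalized to ACTB, GAPDH and POLR2A; bidirectional fit versus DMSO.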

Read-out in assay [11]: Protein phosphatase 2A (PPP2R4), PTPA (gene 5524)
The assay is described as follows: LTEA_HepaRG_PPP2R4: Life Technologies and Expression Analysis (LTEA) Assay for Protein phosphatase 2A (PPP2R4) using HepaRG (AID 2283522). Put shortly: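 Differentiated human HepaRG cells in serum-free induction medium were exposed 48 h to 8 concentrations (top 100 µM, half-log steps, duplicate) in 0.5% DMSO. PPP2R4 mRNA was measured by TaqMan qRT-PCR, normalised to ACTB, GAPDH and POLR2A, and fitted bidirectionally versus DMSO.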

Read-out in assay [12]: Phosphatase and tensin (PTEN), PTEN (gene 5728)
Put plainly: LTEA_HepaRG_PTEN: Life Technologies and Expression Analysis (LTEA) Assay for Phosphatase and tensin (PTEN) using HepaRG (AID 2283523). In a few lines: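 Read-out is PTEN transcript level by multiplexed TaqMan qRT-PCR after 48 h chemical treatment of human HepaRG cultures in serum-free induction medium. Concentrations spanned 100 uM downward in half-log steps, 0.5% DMSO throughout; activity fitted in both directions against vehicle.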

Read-out in assay [13]: solute carrier (SLC22A1), SLC22A1 (gene 6580)
Put plainly: LTEA_HepaRG_SLC22A1: Life Technologies and Expression Analysis (LTEA) Assay for solute carrier (SLC22A1) using HepaRG (AID 2283524). In a few lines: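 HepaRG (human liver line), 48 h dosing in serum-free induction medium; 8 conc., half-log down from 100 uM, 0.5% DMSO vehicle, duplicates. Endpoint: SLC22A1 mRNA, qRT-PCR, housekeeping-normalized; gain/loss fit vs DMSO.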

Read-out in assay [14]: Pyruvate Dehydrogenase Kinase 4 (PDK4), PDK4 (gene 5166)
The assay is described as follows: LTEA_HepaRG_PDK4: Life Technologies and Expression Analysis (LTEA) Assay for Pyruvate Dehydrogenase Kinase 4 (PDK4) using HepaRG (AID 2283525). Put shortly:
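In this multiplexed human HepaRG expression assay, cells are treated 48 h with test chemicals across an eight-point range starting at 100 uM. PDK4 mRNA changes, normalized to ACTB/GAPDH/POLR2A, are fitted in both directions relative to vehicle.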

Read-out in assay [15]: NAD(P)H dehydrogenase [quinone] 1 (NQO1), NQO1 (gene 1728)
The assay is described as follows: LTEA_HepaRG_NQO1: Life Technologies and Expression Analysis (LTEA) Assay for NAD(P)H dehydrogenase [quinone] 1 (NQO1) using HepaRG (AID 2283526). Put shortly: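 Differentiated human HepaRG cells in serum-free induction medium, dosed in duplicate for 48 h at 8 half-log concentrations up to 100 uM in 0.5% DMSO. NQO1 mRNA by qRT-PCR normalized to ACTB, GAPDH, POLR2A; bidirectional fit versus DMSO baseline.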

Read-out in assay [16]: Nuclear factor erythroid 2-related factor 2 (Homo sapiens) (UniProt Q16236)
Put plainly: LTEA_HepaRG_NFE2L2: Life Technologies and Expression Analysis (LTEA) Assay for Nuclear factor erythroid 2-related factor 2 (NFE2L2) Transcription Factor using HepaRG (AID 2283527). In a few lines: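 Transcript level of NFE2L2 is the read-out, measured by microfluidic TaqMan qRT-PCR and normalized to three housekeeping genes. Human HepaRG cultures received test chemical for 48 h at up to 100 uM in half-log steps. Gain or loss of signal is fitted relative to 0.5% DMSO.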

Read-out in assay [17]: succinate dehydrogenase complex iron sulfur subunit B (SDHB), SDHB (gene 6390)
The assay is described as follows: LTEA_HepaRG_SDHB: Life Technologies and Expression Analysis (LTEA) Assay for succinate dehydrogenase complex iron sulfur subunit B (SDHB) using HepaRG (AID 2283528). Put shortly:
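SDHB transcript level read by TaqMan qRT-PCR, housekeeping-normalised (ACTB, GAPDH, POLR2A), after 48 h chemical treatment of plated HepaRG cells; eight concentrations top 100 uM, half-log steps, 0.5% DMSO, duplicates; fitted both directions against DMSO.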

Read-out in assay [18]: Signal transducer and activator of transcription 3 (Homo sapiens) (UniProt P40763)
Put plainly: LTEA_HepaRG_STAT3: Life Technologies and Expression Analysis (LTEA) Assay for Signal transducer and activator of transcription (STAT3) using HepaRG (AID 2283529). In a few lines: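 Read-out is STAT3 mRNA level by qRT-PCR, normalized to three housekeeping genes, in human HepaRG liver cells treated for 48 h. Concentrations ran from 100 uM downward in half-log steps; curves were fitted for gain or loss relative to 0.5% DMSO.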

Signal transducer and activator of transcription 3 (Homo sapiens), sequence (P40763 whole entry, looked up): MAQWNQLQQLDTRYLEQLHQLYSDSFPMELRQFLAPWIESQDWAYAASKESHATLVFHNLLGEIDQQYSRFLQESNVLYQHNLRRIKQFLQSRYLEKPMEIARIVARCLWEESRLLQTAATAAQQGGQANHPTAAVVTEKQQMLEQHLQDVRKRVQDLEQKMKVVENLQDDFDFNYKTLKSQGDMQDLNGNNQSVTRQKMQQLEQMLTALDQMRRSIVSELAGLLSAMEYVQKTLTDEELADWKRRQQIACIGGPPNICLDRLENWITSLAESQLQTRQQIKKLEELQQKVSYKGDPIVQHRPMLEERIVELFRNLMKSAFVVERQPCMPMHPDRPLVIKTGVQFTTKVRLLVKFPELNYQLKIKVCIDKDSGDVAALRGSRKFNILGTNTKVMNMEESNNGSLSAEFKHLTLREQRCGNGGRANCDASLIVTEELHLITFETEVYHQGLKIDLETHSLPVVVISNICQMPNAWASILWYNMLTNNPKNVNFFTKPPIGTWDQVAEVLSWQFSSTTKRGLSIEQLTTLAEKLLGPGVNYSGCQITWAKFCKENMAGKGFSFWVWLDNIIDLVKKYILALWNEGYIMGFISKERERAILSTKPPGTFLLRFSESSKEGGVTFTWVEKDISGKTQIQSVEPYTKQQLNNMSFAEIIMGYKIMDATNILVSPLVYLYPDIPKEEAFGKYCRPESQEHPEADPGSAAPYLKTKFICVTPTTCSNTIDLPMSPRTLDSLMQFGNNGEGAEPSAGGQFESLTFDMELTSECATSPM
Nuclear factor erythroid 2-related factor 2 (Homo sapiens), sequence (Q16236 whole entry, looked up): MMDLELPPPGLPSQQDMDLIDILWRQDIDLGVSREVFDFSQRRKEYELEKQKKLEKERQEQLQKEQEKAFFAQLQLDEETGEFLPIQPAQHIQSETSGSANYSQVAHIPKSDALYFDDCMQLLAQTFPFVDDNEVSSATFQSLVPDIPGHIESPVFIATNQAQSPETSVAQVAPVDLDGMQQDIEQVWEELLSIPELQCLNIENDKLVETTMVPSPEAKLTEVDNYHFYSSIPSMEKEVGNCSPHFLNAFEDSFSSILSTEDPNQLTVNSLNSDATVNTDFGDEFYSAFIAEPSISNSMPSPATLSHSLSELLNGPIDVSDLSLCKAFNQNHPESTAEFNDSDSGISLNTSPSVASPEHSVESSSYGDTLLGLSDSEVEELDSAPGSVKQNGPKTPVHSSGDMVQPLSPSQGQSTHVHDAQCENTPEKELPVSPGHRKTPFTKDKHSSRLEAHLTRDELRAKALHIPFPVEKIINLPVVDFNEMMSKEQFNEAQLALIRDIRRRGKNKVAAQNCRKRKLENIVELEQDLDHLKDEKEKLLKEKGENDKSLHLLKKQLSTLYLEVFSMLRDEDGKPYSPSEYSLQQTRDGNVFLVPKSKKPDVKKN

With `CCCCC(C#N)(Cn1cncn1)c1ccc(Cl)cc1` (stereo not given), the outcome in assay [1], in assay [2], in assay [3], in assay [4], in assay [5] and in [6] was inactive. Besides, the outcome was “inactive” in assay [7]; “inactive” in assay [8]; “inactive” with MYC, MYC (gene 4609); “inactive” in assay [10]; “inactive” in assay [11]; “inactive” in [12]. In addition, the result in assay [13], in [14], in assay [15], in [16], in assay [17] and in [18] was inactive. Besides, the concentration at half-maximal activity (AC50) in assay [9] is 73.1 µM (active).

As to `Nc1cnn(-c2ccccc2)c(=O)c1Cl`, the compound was called inactive in [1], in [2], in [3], in assay [4], in assay [5] and in [6]. Also, the outcome in assay [7] was “inactive”; in assay [8] it was “inactive”; with MYC, MYC (gene 4609), “inactive”; in [9], “inactive”; in [10] it was “inactive”; in assay [11] it was “inactive”. Besides, the result in [12], in [13], in assay [14], in assay [15], in assay [16] and in assay [17] was inactive. Besides, the compound was classed as inactive in [18].

For the compound `COC(=O)N(C(=O)N1CO[C@@]2(C(=O)OC)Cc3cc(Cl)ccc3C2=N1)c1ccc(OC(F)(F)F)cc1`, the outcome in [2] was “inactive”; in assay [4], “inactive”; in assay [8], “inactive”; with MYC, MYC (gene 4609) it was “inactive”; in [9], “inactive”; in [11], “inactive”. Further, the compound was called inactive in [12], in [15], in assay [17] and in assay [18]. The AC50 was 16.9 µM (active) in assay [3]; 40 µM (active) in [5]; 2.97 µM (active) in assay [6]; 40 µM (active) in [7]; 20.5 µM (active) in assay [10]; 47.9 µM (active) in assay [13]. Further, the concentration at half-maximal activity (AC50) in [14] was 40 µM (active); in assay [16], 10 µM (active).

With `COCc1cnc(C2=NC(C)(C(C)C)C(=O)N2)c(C(=O)O)c1` (stereo not given), the call in assay [1], in [2], in assay [3], in assay [4], in assay [5] and in assay [6] was inactive. In addition, the outcome in assay [7] is “inactive”; in [8], “inactive”; in the assay with MYC, MYC (gene 4609) it was “inactive”; in [9], “inactive”; in [10], “inactive”; in assay [11], “inactive”. Moreover, the call in assay [12], in [13], in [14], in assay [15], in [16] and in [17] was inactive. Besides, the compound was classed as inactive in [18].
